# Results reported in PMC7862700, “An all-to-all approach to the identification of sequence-specific readers for epigenetic DNA modifications on cytosine”.
# What was measured:
# Assay in all cases: DAPPL (digital affinity profiling via proximity ligation, sequencing); 10 mM Tris-HCl pH 7.5, 50 mM NaCl, 1 mM DTT, 4% glycerol, room temperature, 30 min; GST-TFs on glutathione beads, 16-mer random dsDNA library, 0.1% formaldehyde crosslink after washing; high values mean tight binding
# FLI1 = target: T1, FLI1 (Homo sapiens, UniProt Q01543 1-452); conditions: protein: recombinant; tags: N-terminal GST; dsDNA, one strand shown
# T1 sequence: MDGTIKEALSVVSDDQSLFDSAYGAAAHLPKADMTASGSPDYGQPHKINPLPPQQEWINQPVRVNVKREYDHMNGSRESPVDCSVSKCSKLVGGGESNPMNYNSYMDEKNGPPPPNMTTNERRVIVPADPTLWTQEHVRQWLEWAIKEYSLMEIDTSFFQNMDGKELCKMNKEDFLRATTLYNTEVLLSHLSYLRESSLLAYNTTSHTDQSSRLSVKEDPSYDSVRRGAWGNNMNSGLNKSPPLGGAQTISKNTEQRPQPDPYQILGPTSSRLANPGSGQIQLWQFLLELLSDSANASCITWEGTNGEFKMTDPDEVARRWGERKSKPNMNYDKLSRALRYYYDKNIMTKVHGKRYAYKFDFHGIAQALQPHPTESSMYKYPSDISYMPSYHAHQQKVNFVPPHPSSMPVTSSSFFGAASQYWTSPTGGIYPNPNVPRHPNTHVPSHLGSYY
# Outline: (§1)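 In yeast, human transcription factors were expressed with a GST fusion, then pulled down on glutathione beads and given DNA barcodes. Pooled with a tag-only sample, they were exposed to 200 nmole of a 16-mer random double-stranded DNA library (Tris/NaCl/DTT/glycerol buffer, room temperature, 30 min), washed, crosslinked with 0.1% formaldehyde, proximity-ligated using BsaI/T4 ligase for 1 h at 37 °C, PCR-amplified and read on an Illumina NextSeq500. Each hexamer's frequency of reads for a factor, divided by the matching frequency for the tag-only sample, gives the binding signal.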
# ELK1 = target: T2, ELK1 (Homo sapiens, UniProt P19419 1-428); conditions: protein: recombinant; tags: N-terminal GST; dsDNA, one strand shown
# T2 sequence: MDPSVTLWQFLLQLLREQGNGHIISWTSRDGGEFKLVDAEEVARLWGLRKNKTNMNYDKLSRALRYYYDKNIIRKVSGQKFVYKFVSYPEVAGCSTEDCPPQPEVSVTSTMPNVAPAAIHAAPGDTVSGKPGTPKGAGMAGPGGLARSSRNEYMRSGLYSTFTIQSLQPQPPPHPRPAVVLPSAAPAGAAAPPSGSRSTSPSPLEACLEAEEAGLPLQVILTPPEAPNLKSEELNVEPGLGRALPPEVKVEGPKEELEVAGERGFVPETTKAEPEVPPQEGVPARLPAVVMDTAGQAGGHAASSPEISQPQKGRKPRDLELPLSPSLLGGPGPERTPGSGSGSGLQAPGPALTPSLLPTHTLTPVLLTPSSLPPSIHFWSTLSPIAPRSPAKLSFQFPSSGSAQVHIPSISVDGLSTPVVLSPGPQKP
# Outline: as §1
# GABPA = target: T3, GABPA (Homo sapiens, UniProt Q06546 1-454); conditions: protein: recombinant; tags: N-terminal GST; dsDNA, one strand shown
# T3 sequence: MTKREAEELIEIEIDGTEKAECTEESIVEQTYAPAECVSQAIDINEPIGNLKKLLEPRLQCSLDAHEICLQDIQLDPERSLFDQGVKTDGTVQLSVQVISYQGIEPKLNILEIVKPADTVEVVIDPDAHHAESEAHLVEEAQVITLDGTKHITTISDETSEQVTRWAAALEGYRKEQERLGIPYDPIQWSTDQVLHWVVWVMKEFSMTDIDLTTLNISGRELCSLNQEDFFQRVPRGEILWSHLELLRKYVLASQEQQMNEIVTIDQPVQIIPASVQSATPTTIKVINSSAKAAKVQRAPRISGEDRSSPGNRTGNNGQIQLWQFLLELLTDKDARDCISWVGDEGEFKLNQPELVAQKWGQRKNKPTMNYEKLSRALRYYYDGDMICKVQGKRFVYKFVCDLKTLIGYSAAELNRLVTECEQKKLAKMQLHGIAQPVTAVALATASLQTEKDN
# Outline: as §1
# ERG = target: T4, ERG (Homo sapiens, UniProt P11308 1-479); conditions: protein: recombinant; tags: N-terminal GST; dsDNA, one strand shown
# T4 sequence: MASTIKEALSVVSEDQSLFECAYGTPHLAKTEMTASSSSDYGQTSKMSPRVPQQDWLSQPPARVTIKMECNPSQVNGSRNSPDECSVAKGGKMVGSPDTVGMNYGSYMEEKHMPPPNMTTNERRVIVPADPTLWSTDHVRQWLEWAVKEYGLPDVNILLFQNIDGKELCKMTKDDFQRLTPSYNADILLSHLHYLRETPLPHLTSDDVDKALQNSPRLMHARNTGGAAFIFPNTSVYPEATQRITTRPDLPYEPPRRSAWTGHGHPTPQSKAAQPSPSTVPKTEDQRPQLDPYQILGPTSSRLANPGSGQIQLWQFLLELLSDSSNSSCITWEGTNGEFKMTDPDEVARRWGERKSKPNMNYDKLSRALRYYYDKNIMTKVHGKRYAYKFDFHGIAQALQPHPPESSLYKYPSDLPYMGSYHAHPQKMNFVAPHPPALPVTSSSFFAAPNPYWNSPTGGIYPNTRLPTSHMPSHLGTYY
# Outline: as §1
# ELF1 = ELF1 (Homo sapiens, UniProt P32519 1-619); conditions: protein: recombinant; tags: N-terminal GST; dsDNA, one strand shown
# ELF1, sequence (P32519 whole entry): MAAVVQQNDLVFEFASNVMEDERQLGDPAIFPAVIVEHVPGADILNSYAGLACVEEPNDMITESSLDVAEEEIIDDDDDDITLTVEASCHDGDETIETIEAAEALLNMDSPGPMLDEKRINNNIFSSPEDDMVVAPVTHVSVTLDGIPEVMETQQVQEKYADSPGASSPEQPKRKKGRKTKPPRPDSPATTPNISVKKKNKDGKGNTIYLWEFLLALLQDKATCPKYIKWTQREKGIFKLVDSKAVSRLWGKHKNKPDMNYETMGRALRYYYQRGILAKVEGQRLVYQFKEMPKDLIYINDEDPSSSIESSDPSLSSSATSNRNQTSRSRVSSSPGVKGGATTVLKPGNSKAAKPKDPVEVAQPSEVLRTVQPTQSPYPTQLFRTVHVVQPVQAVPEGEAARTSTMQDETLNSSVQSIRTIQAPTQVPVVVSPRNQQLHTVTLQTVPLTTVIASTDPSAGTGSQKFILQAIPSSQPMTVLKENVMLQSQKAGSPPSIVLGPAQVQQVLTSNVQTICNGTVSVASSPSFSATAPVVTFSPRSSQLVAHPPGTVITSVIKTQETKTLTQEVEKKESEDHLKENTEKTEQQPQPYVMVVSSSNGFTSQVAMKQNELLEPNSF
# Outline: as §1
# EHF = target: T5, EHF (Homo sapiens, UniProt Q9NZC4 1-300); conditions: protein: recombinant; tags: N-terminal GST; dsDNA, one strand shown
# T5 sequence: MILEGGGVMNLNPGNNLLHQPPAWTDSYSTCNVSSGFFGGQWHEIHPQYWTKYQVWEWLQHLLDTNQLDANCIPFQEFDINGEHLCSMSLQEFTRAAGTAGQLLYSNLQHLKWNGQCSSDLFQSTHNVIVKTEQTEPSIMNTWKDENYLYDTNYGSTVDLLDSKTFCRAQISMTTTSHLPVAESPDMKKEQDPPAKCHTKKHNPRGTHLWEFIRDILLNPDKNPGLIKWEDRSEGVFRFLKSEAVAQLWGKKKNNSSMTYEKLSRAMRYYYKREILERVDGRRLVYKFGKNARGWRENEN
# Outline: as §1
# SPI1 = SPI1 (Homo sapiens, UniProt P17947 1-270); conditions: protein: recombinant; tags: N-terminal GST; dsDNA, one strand shown
# Outline: as §1
# SPIB = SPIB (Homo sapiens, UniProt Q01892 1-262); conditions: protein: recombinant; tags: N-terminal GST; dsDNA, one strand shown
# SPIB, sequence (Q01892 whole entry): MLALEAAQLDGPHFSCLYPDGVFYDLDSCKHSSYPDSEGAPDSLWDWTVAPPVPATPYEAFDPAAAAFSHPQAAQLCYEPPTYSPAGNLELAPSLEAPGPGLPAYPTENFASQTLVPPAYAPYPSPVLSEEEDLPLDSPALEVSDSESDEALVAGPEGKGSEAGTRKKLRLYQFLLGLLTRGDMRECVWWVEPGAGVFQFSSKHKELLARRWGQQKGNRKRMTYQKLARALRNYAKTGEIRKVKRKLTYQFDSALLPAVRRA
# Outline: as §1
# ELK3 = target: T6, ELK3 (Homo sapiens, UniProt P41970 1-407); conditions: protein: recombinant; tags: N-terminal GST; dsDNA, one strand shown
# T6 sequence: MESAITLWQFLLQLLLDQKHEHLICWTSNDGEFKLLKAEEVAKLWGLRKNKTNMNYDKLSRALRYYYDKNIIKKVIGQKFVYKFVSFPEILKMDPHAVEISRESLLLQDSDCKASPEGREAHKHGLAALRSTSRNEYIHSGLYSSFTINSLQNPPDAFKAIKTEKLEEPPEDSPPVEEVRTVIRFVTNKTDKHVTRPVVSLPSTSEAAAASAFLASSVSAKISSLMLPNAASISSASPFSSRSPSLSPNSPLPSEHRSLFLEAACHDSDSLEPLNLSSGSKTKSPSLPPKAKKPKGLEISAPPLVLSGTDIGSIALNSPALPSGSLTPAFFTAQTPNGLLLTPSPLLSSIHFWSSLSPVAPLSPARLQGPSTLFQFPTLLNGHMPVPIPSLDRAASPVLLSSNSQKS
# Outline: as §1
# FEV = target: T7, FEV (Homo sapiens, UniProt Q99581 1-238); conditions: protein: recombinant; tags: N-terminal GST; dsDNA, one strand shown
# T7 sequence: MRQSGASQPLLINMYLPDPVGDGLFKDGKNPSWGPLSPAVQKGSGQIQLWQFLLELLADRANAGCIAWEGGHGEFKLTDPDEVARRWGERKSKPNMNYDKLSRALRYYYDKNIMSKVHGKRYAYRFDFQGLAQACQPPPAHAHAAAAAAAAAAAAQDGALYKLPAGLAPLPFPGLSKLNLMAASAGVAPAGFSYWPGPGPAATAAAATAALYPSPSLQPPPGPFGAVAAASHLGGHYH
# Outline: as §1
# ETV5 = ETV5 (Homo sapiens, UniProt P41161 1-510); conditions: protein: recombinant; tags: N-terminal GST; dsDNA, one strand shown
# ETV5, sequence (P41161 whole entry): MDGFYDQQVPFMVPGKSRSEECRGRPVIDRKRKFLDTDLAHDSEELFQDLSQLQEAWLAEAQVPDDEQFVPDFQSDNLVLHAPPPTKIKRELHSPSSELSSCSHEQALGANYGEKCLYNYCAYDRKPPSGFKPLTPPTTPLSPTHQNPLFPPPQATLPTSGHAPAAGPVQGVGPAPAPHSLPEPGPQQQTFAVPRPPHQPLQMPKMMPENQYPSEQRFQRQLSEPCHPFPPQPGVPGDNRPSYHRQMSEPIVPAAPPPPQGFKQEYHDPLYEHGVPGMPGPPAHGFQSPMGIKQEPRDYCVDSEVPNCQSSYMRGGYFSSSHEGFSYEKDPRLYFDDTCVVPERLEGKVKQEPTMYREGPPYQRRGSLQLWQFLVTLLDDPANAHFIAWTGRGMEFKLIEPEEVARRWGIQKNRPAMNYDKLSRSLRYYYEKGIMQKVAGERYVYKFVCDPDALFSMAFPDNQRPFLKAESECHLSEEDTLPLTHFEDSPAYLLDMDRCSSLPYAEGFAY
# Outline: as §1
# HSF1 = HSF1 (Homo sapiens, UniProt Q00613 1-529); conditions: protein: recombinant; tags: N-terminal GST; chain copies: 3; dsDNA, one strand shown
# HSF1, sequence (Q00613 whole entry): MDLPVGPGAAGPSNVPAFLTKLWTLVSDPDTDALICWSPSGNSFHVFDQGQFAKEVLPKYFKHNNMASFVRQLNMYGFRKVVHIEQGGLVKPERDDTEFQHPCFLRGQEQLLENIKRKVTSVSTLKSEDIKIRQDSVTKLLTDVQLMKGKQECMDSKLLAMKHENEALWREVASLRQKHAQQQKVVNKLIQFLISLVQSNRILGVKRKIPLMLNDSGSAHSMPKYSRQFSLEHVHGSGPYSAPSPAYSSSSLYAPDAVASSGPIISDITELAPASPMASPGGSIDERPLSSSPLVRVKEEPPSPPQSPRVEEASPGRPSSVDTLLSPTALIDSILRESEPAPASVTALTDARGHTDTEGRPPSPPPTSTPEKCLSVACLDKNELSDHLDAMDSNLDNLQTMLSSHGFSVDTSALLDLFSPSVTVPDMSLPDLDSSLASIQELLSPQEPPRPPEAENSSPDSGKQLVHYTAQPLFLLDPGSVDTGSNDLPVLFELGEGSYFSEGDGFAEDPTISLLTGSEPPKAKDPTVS
# Outline: as §1
# SPIC = target: T8, SPIC (Homo sapiens, UniProt Q8N5J4 1-248); conditions: protein: recombinant; tags: N-terminal GST; dsDNA, one strand shown
# T8 sequence: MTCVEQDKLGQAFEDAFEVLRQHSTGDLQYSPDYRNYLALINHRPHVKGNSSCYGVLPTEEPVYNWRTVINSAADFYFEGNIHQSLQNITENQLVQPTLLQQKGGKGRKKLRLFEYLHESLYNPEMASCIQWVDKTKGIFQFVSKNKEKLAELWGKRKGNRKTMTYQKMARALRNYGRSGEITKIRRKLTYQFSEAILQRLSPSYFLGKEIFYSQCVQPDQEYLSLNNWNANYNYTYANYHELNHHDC
# Outline: as §1
# ELF4 = ELF4 (Homo sapiens, UniProt Q99607 1-663); conditions: protein: recombinant; tags: N-terminal GST; dsDNA, one strand shown
# ELF4, sequence (Q99607 whole entry): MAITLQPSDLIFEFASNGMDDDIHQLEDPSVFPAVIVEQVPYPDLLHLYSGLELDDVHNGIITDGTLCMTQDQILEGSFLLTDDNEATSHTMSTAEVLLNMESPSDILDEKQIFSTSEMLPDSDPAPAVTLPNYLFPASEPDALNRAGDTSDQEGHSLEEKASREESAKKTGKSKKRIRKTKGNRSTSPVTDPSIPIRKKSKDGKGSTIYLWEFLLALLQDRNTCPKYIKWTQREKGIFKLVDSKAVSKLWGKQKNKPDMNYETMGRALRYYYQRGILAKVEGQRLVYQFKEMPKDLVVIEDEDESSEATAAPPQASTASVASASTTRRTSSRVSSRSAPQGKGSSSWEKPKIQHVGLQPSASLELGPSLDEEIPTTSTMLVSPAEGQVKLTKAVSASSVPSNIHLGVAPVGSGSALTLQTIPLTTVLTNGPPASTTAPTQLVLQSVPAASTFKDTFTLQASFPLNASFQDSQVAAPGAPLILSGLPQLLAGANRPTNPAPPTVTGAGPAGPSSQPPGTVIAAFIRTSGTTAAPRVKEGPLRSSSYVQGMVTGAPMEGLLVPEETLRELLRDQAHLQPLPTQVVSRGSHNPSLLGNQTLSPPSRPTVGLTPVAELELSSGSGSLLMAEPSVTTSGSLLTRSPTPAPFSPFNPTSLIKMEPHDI
# Outline: as §1
# ELK4 = target: T9, ELK4 (Homo sapiens, UniProt P28324-2 1-405); conditions: protein: recombinant; tags: N-terminal GST; dsDNA, one strand shown
# T9 sequence: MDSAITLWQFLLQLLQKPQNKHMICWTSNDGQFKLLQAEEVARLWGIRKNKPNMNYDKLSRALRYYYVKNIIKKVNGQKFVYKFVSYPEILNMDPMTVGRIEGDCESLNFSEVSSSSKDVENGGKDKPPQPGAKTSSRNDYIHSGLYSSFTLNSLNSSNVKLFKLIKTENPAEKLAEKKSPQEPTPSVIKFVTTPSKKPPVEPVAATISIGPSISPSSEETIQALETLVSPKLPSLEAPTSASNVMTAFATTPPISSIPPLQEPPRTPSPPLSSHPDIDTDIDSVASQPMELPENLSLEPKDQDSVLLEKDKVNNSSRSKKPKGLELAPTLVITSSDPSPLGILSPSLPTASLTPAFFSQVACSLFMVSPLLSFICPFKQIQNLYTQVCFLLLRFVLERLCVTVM
# Outline: as §1
# ETV2 = target: T10, ETV2 (Homo sapiens, UniProt O00321 1-342); conditions: protein: recombinant; tags: N-terminal GST; dsDNA, one strand shown
# T10 sequence: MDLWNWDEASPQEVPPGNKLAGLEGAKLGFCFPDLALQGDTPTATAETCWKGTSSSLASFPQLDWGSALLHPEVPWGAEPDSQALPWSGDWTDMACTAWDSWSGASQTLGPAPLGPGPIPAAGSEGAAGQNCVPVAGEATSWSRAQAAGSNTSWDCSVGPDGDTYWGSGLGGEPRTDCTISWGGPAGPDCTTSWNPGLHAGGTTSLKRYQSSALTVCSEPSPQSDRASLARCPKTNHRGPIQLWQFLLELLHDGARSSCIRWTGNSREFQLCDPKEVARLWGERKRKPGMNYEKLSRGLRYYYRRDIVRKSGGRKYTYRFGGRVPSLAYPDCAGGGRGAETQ
# Outline: as §1
# ELF3 = target: T11, ELF3 (Homo sapiens, UniProt P78545 1-371); conditions: protein: recombinant; tags: N-terminal GST; dsDNA, one strand shown
# T11 sequence: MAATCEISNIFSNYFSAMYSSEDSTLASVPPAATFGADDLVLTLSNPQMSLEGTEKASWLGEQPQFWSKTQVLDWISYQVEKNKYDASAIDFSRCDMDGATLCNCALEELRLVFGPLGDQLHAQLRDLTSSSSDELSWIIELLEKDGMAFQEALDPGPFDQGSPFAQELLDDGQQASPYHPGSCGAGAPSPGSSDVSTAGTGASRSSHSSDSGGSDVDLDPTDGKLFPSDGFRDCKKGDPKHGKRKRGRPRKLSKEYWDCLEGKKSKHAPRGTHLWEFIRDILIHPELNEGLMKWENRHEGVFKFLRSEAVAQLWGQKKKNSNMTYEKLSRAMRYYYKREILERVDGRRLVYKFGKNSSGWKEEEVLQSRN
# Outline: as §1
# CRX = CRX (Homo sapiens, UniProt O43186 1-299); conditions: protein: recombinant; tags: N-terminal GST; dsDNA, one strand shown
# CRX, sequence (O43186 whole entry): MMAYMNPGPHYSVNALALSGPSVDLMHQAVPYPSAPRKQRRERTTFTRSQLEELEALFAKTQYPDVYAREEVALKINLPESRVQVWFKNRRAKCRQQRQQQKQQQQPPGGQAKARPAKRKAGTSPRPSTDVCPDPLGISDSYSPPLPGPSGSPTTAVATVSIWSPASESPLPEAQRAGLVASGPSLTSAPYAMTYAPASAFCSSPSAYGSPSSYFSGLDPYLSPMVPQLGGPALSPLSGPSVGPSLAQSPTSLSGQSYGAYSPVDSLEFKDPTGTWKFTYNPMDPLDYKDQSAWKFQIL
# Outline: as §1
# ETV1 = ETV1 (Homo sapiens, UniProt P50549 1-477); conditions: protein: recombinant; tags: N-terminal GST; dsDNA, one strand shown
# ETV1, sequence (P50549 whole entry): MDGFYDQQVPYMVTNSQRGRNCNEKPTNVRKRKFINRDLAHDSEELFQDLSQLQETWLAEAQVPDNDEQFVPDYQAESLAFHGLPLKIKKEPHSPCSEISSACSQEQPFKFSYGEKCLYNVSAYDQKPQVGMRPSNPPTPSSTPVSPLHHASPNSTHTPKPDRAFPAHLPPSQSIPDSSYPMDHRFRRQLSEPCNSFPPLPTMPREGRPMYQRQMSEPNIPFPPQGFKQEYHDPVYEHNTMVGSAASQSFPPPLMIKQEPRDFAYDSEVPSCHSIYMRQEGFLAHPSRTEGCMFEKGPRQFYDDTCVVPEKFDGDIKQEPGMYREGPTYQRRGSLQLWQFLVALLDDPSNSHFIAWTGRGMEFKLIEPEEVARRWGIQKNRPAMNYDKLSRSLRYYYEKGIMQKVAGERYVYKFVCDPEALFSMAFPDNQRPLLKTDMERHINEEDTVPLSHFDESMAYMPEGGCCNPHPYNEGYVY
# Outline: as §1
sequence,measurement,setting,value
CTGCTT,binding signal,FLI1,"1.69 fold enrichment (6-mer frequency, TF over GST control)"
same,binding signal,ELK1,"1.57 fold enrichment (6-mer frequency, TF over GST control)"
same,binding signal,GABPA,"1.59 fold enrichment (6-mer frequency, TF over GST control)"
same,binding signal,ERG,"1.6 fold enrichment (6-mer frequency, TF over GST control)"
same,binding signal,ELF1,"1.65 fold enrichment (6-mer frequency, TF over GST control)"
same,binding signal,EHF,"1.88 fold enrichment (6-mer frequency, TF over GST control)"
same,binding signal,SPI1,"1.75 fold enrichment (6-mer frequency, TF over GST control)"
same,binding signal,SPIB,"1.54 fold enrichment (6-mer frequency, TF over GST control)"
same,binding signal,ELK3,"1.58 fold enrichment (6-mer frequency, TF over GST control)"
same,binding signal,FEV,"1.8 fold enrichment (6-mer frequency, TF over GST control)"
same,binding signal,ETV5,"1.66 fold enrichment (6-mer frequency, TF over GST control)"
same,binding signal,HSF1,"1.53 fold enrichment (6-mer frequency, TF over GST control)"
same,binding signal,SPIC,"1.8 fold enrichment (6-mer frequency, TF over GST control)"
same,binding signal,ELF4,"1.68 fold enrichment (6-mer frequency, TF over GST control)"
same,binding signal,ELK4,"1.88 fold enrichment (6-mer frequency, TF over GST control)"
same,binding signal,ETV2,"1.93 fold enrichment (6-mer frequency, TF over GST control)"
same,binding signal,ELF3,"1.28 fold enrichment (6-mer frequency, TF over GST control)"
same,binding signal,CRX,"1.69 fold enrichment (6-mer frequency, TF over GST control)"
same,binding signal,ETV1,"1.73 fold enrichment (6-mer frequency, TF over GST control)"
